According to PubChem BioAssay (Tox21):
Inconclusive results are not listed. Where a call stands in place of a potency, no number is given. A number with no mark means an inactive call. The source made the active and inactive calls. Calls follow the shape of the dose curve; as a rule, active = well fitted inhibition curve with a large enough effect in the signal ratio in the repeat runs; inconclusive = weak or mixed curves, or effect the other way; inactive = flat fitted curve, though single readings scatter; the % refers to the signal ratio.

Experiment: qHTS assay for small molecule disruptors of the mitochondrial membrane potential (AID 720635)
Conditions: HepG2 mitochondrial membrane potential, Mito-MPS dye ratio; series mostly up to 83.2 µM
Outline: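 HepG2 cells exposed to compound 1 hr at 37C, then Mito-MPS dye 30 min. Ratio read of aggregate (540/590 nm) versus monomer (490/535 nm) fluorescence.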
Potency is read from the fitted curve at half-maximal effect.

Question: For CC(=O)SCC(CC(=O)c1ccc(C)cc1)C(=O)O (stereo not given), which Potency is on record?
Answer: Its Potency is “inactive”.

Question: Which Potency does the source give for CCCCCCC(=O)c1ccccc1 here?
Answer: Its Potency is “inactive”.

Question: Which Potency does the source give for CC(=O)c1ccc2ccc3ccccc3c2c1 here?
Answer: The Potency was 30.5 µM (active).

Question: With CCCCCCCCS(=O)(=O)O as the molecule, how does the Potency read?
Answer: The Potency was “inactive”.

Question: For COC(=O)c1c(C)cc(O)c(C)c1O, which Potency is on record?
Answer: The Potency was 12.2 µM (active).

Question: With O=S(=O)(O)c1cc(I)c(O)c2ncccc12 as the molecule, how does the Potency read?
Answer: Its Potency is “inactive”.

Question: Which Potency does the source give for C[C@H]1COc2c(C3(N)CC3)c(F)cc3c(=O)c(C(=O)O)cn1c23 here?
Answer: The Potency was “inactive”.

Question: With C=CCN1CCc2nc(N)sc2CC1 as the molecule, how does the Potency read?
Answer: The Potency was “inactive”.

Question: Which Potency does the source give for O=Cc1ccccc1S(=O)(=O)O here?
Answer: The Potency was “inactive”.

Question: With c1cc2ccc3ccc4ccc5cccc6c(c1)c2c3c4c56 as the molecule, how does the ratio activity, negative = MMP loss read?
Answer: Its ratio activity, negative = MMP loss is 16.7% [at 3.63 µM].

Question: Which Potency does the source give for CCN1CCN(C(=O)N[C@@H](C(=O)N[C@@H]2C(=O)N3[C@@H]2SC(C)(C)[C@H]3C(=O)O)c2ccccc2)C(=O)C1=O here?
Answer: Its Potency is “inactive”.

Question: For CC(C)(O)c1ccc(C(C)(C)O)cc1, which Potency is on record?
Answer: The Potency was “inactive”.

Question: Which Potency does the source give for NC(=O)CC[C@@H](N)C(=O)O here?
Answer: The Potency was “inactive”.

Question: With CCCCCC(CC)OC(=O)CCCOc1ccc(Cl)cc1Cl (stereo not given) as the molecule, how does the Potency read?
Answer: The Potency was “inactive”.

Question: For O=C(O)/C=C(\CC(=O)O)C(=O)O, which Potency is on record?
Answer: Its Potency is “inactive”.

Question: Which Potency does the source give for O=C(O)CCC(=O)Nc1ccc(S(=O)(=O)Nc2nccs2)cc1 here?
Answer: Its Potency is “inactive”.

Question: With C/C(=N\O)c1ccc(OCC(=O)N2CCCCC2)cc1 as the molecule, how does the Potency read?
Answer: The Potency was “inactive”.

Question: With C=CC(=O)OCCOCCOCC as the molecule, how does the Potency read?
Answer: The Potency was “inactive”.

Question: Which Potency does the source give for CC(C)OCCO here?
Answer: The Potency was “inactive”.

Question: For CCOC(=O)CC, which Potency is on record?
Answer: The Potency was “inactive”.

Question: Which Potency does the source give for N#Cc1ccccc1C#N here?
Answer: Its Potency is “inactive”.

Question: Which Potency does the source give for O=C(O)COc1ccc2ccccc2c1 here?
Answer: Its Potency is “inactive”.

Question: For COC(=O)N/N=C/c1c[n+]([O-])c2ccccc2[n+]1[O-], which Potency is on record?
Answer: Its Potency is “inactive”.

Question: With COCc1nnc(-c2ccc[n+]([O-])c2)n1-c1c(Cl)c(Cl)cc2[nH]c(=O)c(=O)[nH]c12 as the molecule, how does the Potency read?
Answer: Its Potency is “inactive”.

Question: With NS(=O)(=O)c1cc2c(cc1C(F)(F)F)NCNS2(=O)=O as the molecule, how does the Potency read?
Answer: Its Potency is “inactive”.
